28 compounds from PubChem BioAssay AID1626 (SRMLSC, 2009) can be followed below.

Hit rate of the full screen: of about 220,000 compounds, about 2,000 (0.91%) were called active. Not shown: some 2% with an inconclusive outcome. A selection follows. Measured potencies and affinities stand elsewhere. Values without a mark were called inactive. No stated cut-off is given here; in the data, inconclusive means inhibition above about 80% without an active follow-up result; inactive means below that; test concentration not stated here.

The assay can be described thus: M. tuberculosis H37Rv growth inhibitors, H37Rv strain (AID 1626).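 Further: bacteria incubated seven days before Alamar blue readout; 0% = bacteria only wells and 100% = bacteria with antibiotic wells.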 The settings on record: active compounds read high, concentration not given here.
Consider `CC(/C=C/c1ccccc1)=N\Nc1nc(-c2ccccc2)cs1`, for which the inhibition (usually the relative decrease from the control value, in per cent) is 5.57%.

With `CCCCn1nnc(NC(=O)c2ccc(-c3ccccc3[N+](=O)[O-])o2)n1`, the inhibition was 9.1%. The figure for `CCc1ccc(NS(=O)(=O)c2ccc(OC)c(C)c2)cc1` is 16.8%; for `Cc1nn(C(=O)c2c(-c3ccccc3)noc2C)c(C)c1N=Nc1cc(C(F)(F)F)cc(C(F)(F)F)c1` it is 4.12%; for `COC(=O)CNC(=O)C1CCN(c2nc(C)cc(C)n2)CC1` it is -8.28%.

`CCOC(=O)CN1C(=O)C(CC)Oc2ccccc21` (stereo not drawn): the inhibition was -1.23%. In the case of `CCOC(=O)N1c2ccccc2C=CC1OCC` (stereo not drawn) it was -8.15%; in that of `O=C(CN1CCN(c2ccccc2Cl)CC1)NC1CCCc2ccccc21` (stereo not drawn), 14.2%; in that of `CCCC1(CCC)C(=O)NC(=NCc2ccccc2)NC1=O`, -6.66%. Consider `CCCCOc1cccc(-c2nnc(N)s2)c1`, for which the inhibition is 37.6%. On to `CCCCOc1cccc(C(=O)O)c1`, for which the inhibition was -6.88%. The figure for `C=CCCCCCCCC(=O)OC` is -15.6%; for `O=C(CSc1n[nH]c(-c2cccs2)n1)NCc1ccc2c(c1)OCO2` it is 6.67%; for `CCOC(=O)Nc1c(C)n(C)n(-c2ccccc2)c1=O` it is -5.08%. Turning to `COC(=O)c1ccccc1NC(=O)CSc1nnc(-c2ccc(C)cc2)o1`, the inhibition was 6.5%.

On to `O=C(OCC#CCSc1nnc(-c2cccc3ccccc23)o1)c1ccco1`, for which the inhibition was 64.9%. The figure for `O=C(OCc1nnc(-c2ccccc2)o1)c1ccco1` is 5.59%; for `Cc1ccc(-c2nnc(-c3ccc(NC(=O)c4ccco4)cc3)o2)cc1` it is 6.39%. The figure for `Cc1ccc(CN2CCc3c(OCC(=O)Nc4cc(C)ccc4C)cccc3C2=O)cc1` is 4.57%; for `CC1CCCCN1S(=O)(=O)c1ccc(S(=O)(=O)N2CCN(c3ccccc3)CC2)cc1` (stereo not drawn) it is -4.53%; for `O=C(c1ccco1)N1CCN(S(=O)(=O)c2ccc(C3CCCCC3)cc2)CC1` it is -4.85%. In the case of `CCOc1ccc(N2CC(=O)N(c3ccc(OCC)cc3)CC2=O)cc1` it was -2.5%. As for `CCOc1ccc(N2C(=O)CNC2=S)cc1`, the inhibition was -2.82%. On to `CCOC(=O)c1cnc2ccc(OCC)cc2c1NCc1cccnc1`, for which the inhibition is 10.7%. In the case of `CCOC(=O)c1cnc2ccc(OC)cc2c1NCc1ccccc1` it was 20.8%. With `CCSc1nnc(NC(=O)C2Cc3ccccc3CN2C(=O)c2ccco2)s1` (stereo not drawn), the inhibition is -9.18%. The figure for `COC(=O)CC1COc2ccccc2N1C(=O)c1ccc(OC)cc1` (stereo not drawn) is -4.78%; for `COc1ccccc1C1C([N+](=O)[O-])=C(N)Oc2c1c(=O)oc1ccccc21` (stereo not drawn) it is -2.62%.
